The list is not random: actives were taken first. Their share in the collection is about 6.7%.
Pf Dd2 growth: P. falciparum Dd2 growth inhibitors, primary screen, SYBR Green fluorescence, single dose replicates; 72 h; active compounds read low; activity change, % at 10 µM; 94,000 tested, 2.3% active; in the data active = activity change below about -80%; inconclusive = no clear call, values can overlap the other calls
C diff HTS: C. difficile growth inhibitors, primary screen, HTS; 86,000 tested, 0.25% active; Clostridium difficile clinical isolate growth, OD600, 24 h; active compounds read low; growth activity, negative = inhibition, % at 16 µg/mL (by protocol); AID 1259249, 2017;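 active = mean growth activity at or below -80% and every replicate also at or below -80%; inconclusive = mean at or below -80% but some replicate above -80%; inactive = mean growth activity above -80%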
T cruzi growth-1: T. cruzi intracellular proliferation inhibitors, primary screen, cell-based, beta-gal Tulahuen parasites, NIH3T3 host, luminescence. inhibition, % at 8.34 µM. 77,000 tested, 5.9% active. T. cruzi beta-gal in NIH3T3, GalScreen luminescence, 90 h;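 active = mean inhibition above about 93%, with at least 55% of replicates each passing it, limit read from the data, passing the limit was not always enough; inconclusive = only one of those two conditions holds; inactive = neither condition holds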
T cruzi growth-2: T. cruzi intracellular proliferation inhibitors, confirmation, cell-based, NIH3T3 host, beta-gal parasite, luminescence, cherry-pick. inhibition, % at 8.35 µM. 5,600 tested, 72% active. AID 651739, 2012. shares compounds with T cruzi growth-1. T. cruzi beta-gal in NIH3T3, GalScreen luminescence, 90 h;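 active = mean replicate inhibition above about 95% and at least 55% of replicates individually reaching it, limit read from the data; inconclusive = only one of the two criteria is met; inactive = neither criterion is met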
T cruzi growth-3: inhibitors of intracellular T. cruzi replication, confirmation, NIH3T3 host cells, beta-gal parasites, cherry-pick, set 2; inhibition, % at 2.09 µM; 5,600 tested, 21% active; shares compounds with T cruzi growth-1; T. cruzi beta-gal in NIH3T3, GalScreen luminescence, 90 h; AID 651740, 2012;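 active = mean inhibition above about 95%, with at least 55% of replicates also reaching it, limit read from the data; inconclusive = meets just one of the two conditions; inactive = meets neither condition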
NIH3T3 tox: cytotoxicity in mouse NIH/3T3 fibroblasts, confirmation, cytotoxicity control for T. cruzi proliferation inhibitor project, cell-based, cherry-pick, single point; cytotoxicity (signal decrease), % at 8.35 µM; shares compounds with T cruzi growth-1; NIH/3T3 viability, CellTiter-Glo ATP luminescence, 90 h; 5,600 tested, 14% active;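 active = mean signal decrease across replicates above about 35% based on untreated-well scatter, with enough replicates individually passing, limit read from the data; inconclusive = no rule stated though some were filed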
3T3 cytotox 2: NIH/3T3 fibroblast cytotoxicity, confirmation, cytotoxicity control, cell-based, cherry-pick, single point, set 2 | inhibition, % at 24.9 µM | 5,600 tested, 56% active | NIH/3T3 viability, CellTiter-Glo ATP luminescence, 90 h | shares compounds with T cruzi growth-1;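 active = mean loss of cell viability signal at or above a set limit, and enough replicates individually reaching it; inconclusive = meets only the mean limit or only the replicate share; inactive = meets neither condition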
Of the large screens only hits and unclear results are named; the others gave an inactive call (follow-up assays come after a bar, where shown).

CCC(=O)N1CC(=O)N2[C@H](CO)[C@@H](c3ccc(-c4ccccc4C)cc3)[C@H]2C1	none (no result: T cruzi growth-1)
COc1ccccc1C(=O)N1C[C@@H]2[C@H](c3ccccc31)[C@H](CO)N2CC1CCCC1	none
COc1ccc(CN(C)C[C@H]2Oc3ccc(NS(=O)(=O)c4ccc(F)cc4)cc3C(=O)N([C@@H](C)CO)C[C@H]2C)cc1	none
OC[C@@H]1[C@@H](c2ccc(/C=C/c3ccccc3)cc2)[C@@H]2CN(Cc3cccnc3)CCCCN12	T cruzi growth-1 inconclusive | T cruzi growth-2 104 | T cruzi growth-3 inactive | NIH3T3 tox 46 | 3T3 cytotox 2 103
CN1CCN(C(=O)C[C@@H]2C[C@H]3c4cc(NC(=O)C5CCOCC5)ccc4O[C@H]3[C@H](CO)O2)CC1	none
COc1cccc(S(=O)(=O)N(C)C[C@@H]2Oc3ncc(C#Cc4cccc(F)c4)cc3C(=O)N([C@H](C)CO)C[C@@H]2C)c1	T cruzi growth-1 110 | T cruzi growth-2 102 | T cruzi growth-3 inactive | NIH3T3 tox inactive | 3T3 cytotox 2 33
O=C(Nc1ccccc1)N1CCCCN2[C@@H](CO)[C@H](c3ccc(C#Cc4ccccn4)cc3)[C@@H]2C1	none
C[C@H](O)C#Cc1ccc([C@H]2[C@@H](CO)N3CCCCN(C(=O)c4cccc(F)c4)C[C@H]23)cc1	none
O=C(CN1CCOCC1)N[C@@H]1CC[C@@H](CCn2cc(C3CCCC3)nn2)O[C@H]1CO	none (no result: T cruzi growth-1)
COc1cccc(CN(C)C[C@@H]2OCc3ccccc3-c3ccccc3C(=O)N([C@@H](C)CO)C[C@@H]2C)c1	none
C[C@H](CO)N1C[C@H](C)[C@@H](CN(C)C(=O)C2CC2)Oc2cc(-c3ccc(C(=O)N(C)C)cc3)ccc2S1(=O)=O	none (no result: C diff HTS)
COc1ccc(C#Cc2cnc3c(c2)C(=O)N([C@H](C)CO)C[C@H](C)[C@H](CN(C)Cc2cccc(C(F)(F)F)c2)O3)cc1OC	T cruzi growth-1 127.0 | T cruzi growth-2 106.5 | T cruzi growth-3 inactive | NIH3T3 tox inactive | 3T3 cytotox 2 inactive
C[C@@H]1CN([C@@H](C)CO)C(=O)c2ccccc2-c2ccccc2CO[C@@H]1CN(C)C(=O)Nc1ccnc(N2CCOCC2)c1	T cruzi growth-1 106.4 | T cruzi growth-2 107.3 | T cruzi growth-3 inactive | NIH3T3 tox inactive | 3T3 cytotox 2 28.1
COc1ccc(NC(=O)N2CCCCN3[C@H](CO)[C@H](c4ccc(-c5ccccc5C)cc4)[C@@H]3C2)cc1	none
C[C@H](CO)N1C[C@H](C)[C@@H](CN(C)C(=O)CCCN(C)C)OCCCC[C@H](C)Oc2ccc(NC(=O)Nc3ccc4c(c3)OCO4)cc2C1=O	none
C[C@H](CO)N1C[C@H](C)[C@@H](CN(C)S(=O)(=O)c2ccccc2)Oc2ccc(NC(=O)c3ccncc3)cc2CC1=O	none (no result: T cruzi growth-1)
C[C@H](CO)N1C[C@H](C)[C@H](CN(C)C(=O)Nc2ccnc(N3CCOCC3)c2)OCc2ccccc2-c2ccccc2C1=O	T cruzi growth-1 110.2 | T cruzi growth-2 inconclusive | T cruzi growth-3 inactive | NIH3T3 tox inactive | 3T3 cytotox 2 inactive
C[C@@H]1CN([C@H](C)CO)C(=O)Cc2cc(NC(=O)c3ccncc3)ccc2O[C@@H]1CN(C)Cc1ccc(Oc2ccccc2)cc1	none
COc1ccc(NC(=O)N2CCCCN3[C@@H](CO)[C@H](c4ccc(C#Cc5ccccn5)cc4)[C@@H]3C2)cc1	Pf Dd2 growth -85, T cruzi growth-1 103 | T cruzi growth-2 110 | T cruzi growth-3 109 | NIH3T3 tox inactive | 3T3 cytotox 2 inactive
COc1ccc(C#Cc2ccc([C@@H]3[C@@H](CO)N4CCCCN(C(=O)Nc5ccccc5F)C[C@H]34)cc2)cc1	Pf Dd2 growth inconclusive
C[C@@H]1CN([C@H](C)CO)C(=O)c2c(c3ccccc3n2C)-c2ccccc2CO[C@H]1CN(C)C(=O)c1cc(Cl)cc(Cl)c1	none (no result: T cruzi growth-1)
C[C@H](CO)N1C[C@H](C)[C@H](CN(C)Cc2ccccc2)Oc2cc(-c3ccccc3)ccc2S1(=O)=O	T cruzi growth-1 113.1 | T cruzi growth-2 105.0 | T cruzi growth-3 inactive | NIH3T3 tox inactive | 3T3 cytotox 2 106.1
Cn1cnc(S(=O)(=O)N2CC[C@@H]3[C@H]2c2cc(-c4cccc(F)c4)ccc2N[C@@H]3CO)c1	T cruzi growth-1 inconclusive | T cruzi growth-2 101 | T cruzi growth-3 inactive | NIH3T3 tox inactive | 3T3 cytotox 2 inactive
CCS(=O)(=O)N1CCCCN2[C@H](CO)[C@@H](c3ccc(-c4ccccc4C)cc3)[C@H]2C1	none
CN(C)C(=O)c1cccc(-c2ccc([C@H]3[C@H](CO)N4CCCCN(Cc5cccnc5)C[C@@H]34)cc2)c1	T cruzi growth-1 101 | T cruzi growth-2 107 | T cruzi growth-3 inactive | NIH3T3 tox inactive | 3T3 cytotox 2 inactive
N#Cc1cccc(-c2ccc([C@@H]3[C@@H](CO)N4CCCCN(C(=O)Nc5ccc(F)cc5)C[C@@H]34)cc2)c1	T cruzi growth-1 109.1 | T cruzi growth-2 105.8 | T cruzi growth-3 inactive | NIH3T3 tox 46.6 | 3T3 cytotox 2 98.0
COc1ccc(CN(C)C[C@@H]2OCCCC[C@@H](C)Oc3ccc(NS(=O)(=O)c4ccccc4)cc3C(=O)N([C@H](C)CO)C[C@H]2C)cc1	none
Cc1noc(C)c1S(=O)(=O)N(C)C[C@@H]1OCCCC[C@@H](C)Oc2ccc(NS(=O)(=O)c3ccc(F)cc3)cc2C(=O)N([C@@H](C)CO)C[C@@H]1C	none
O=C(Nc1ccccc1)N1CCCCN2[C@H](CO)[C@@H](c3ccc(-c4ccncc4)cc3)[C@@H]2C1	none
COc1ccc(C#Cc2ccc([C@@H]3[C@@H](CO)N4CCCCN(C(=O)Nc5ccccc5)C[C@@H]34)cc2)cc1	T cruzi growth-1 111.4 | T cruzi growth-2 inactive | T cruzi growth-3 inactive | NIH3T3 tox inactive | 3T3 cytotox 2 102.4
C/C=C/c1ccc([C@@H]2[C@H](C#N)N(c3ncc(CC)s3)[C@H]2CO)cc1	none
O=S(=O)(c1ccccc1F)N1CC[C@@H]2[C@@H](CO)Nc3ccc(-c4cccc(F)c4)cc3[C@@H]21	none
OC[C@@H]1[C@H](c2ccc(/C=C/c3ccccc3)cc2)[C@H]2CN(Cc3cncnc3)CCCCN12	none
C[C@@H]1CN([C@H](C)CO)S(=O)(=O)c2ccc(-c3ccccc3)cc2O[C@@H]1CN(C)Cc1ccccc1	none
COc1ccc(S(=O)(=O)N2CCCCN3[C@@H](CO)[C@H](c4ccc(C#CC5CC5)cc4)[C@@H]3C2)cc1	T cruzi growth-1 109.0 | T cruzi growth-2 101.6 | T cruzi growth-3 inactive | NIH3T3 tox 45.3 | 3T3 cytotox 2 104.5

Screens from PubChem BioAssay.
